In all, about 340,000 compounds went through this assay and about 1,700 (0.5%) were called active. Cut-off read from the data, not from the text of the source: active = inhibition above about 36%; inactive = the rest. Many of the other results were omitted from the sample, so actives are more common in it than they were.

The target of the assay is Serine protease HTRA1 (Homo sapiens) (UniProt Q92743). Nature of the assay: HTRA1 serine protease inhibitors, primary screen, biochemical, fluorescence polarization, HTS (AID 504803).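 Note: 0% = enzyme with DMSO and 100% = wells lacking enzyme.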 The conditions noted are these: recombinant HTRA1, FP-rhodamine activity-based probe, at 5.96 µM, hits give high values. (In fluorescence polarisation assays a small probe gives low polarisation when free and higher when bound to something large.)
Serine protease HTRA1 (Homo sapiens), sequence (Q92743 whole entry, looked up): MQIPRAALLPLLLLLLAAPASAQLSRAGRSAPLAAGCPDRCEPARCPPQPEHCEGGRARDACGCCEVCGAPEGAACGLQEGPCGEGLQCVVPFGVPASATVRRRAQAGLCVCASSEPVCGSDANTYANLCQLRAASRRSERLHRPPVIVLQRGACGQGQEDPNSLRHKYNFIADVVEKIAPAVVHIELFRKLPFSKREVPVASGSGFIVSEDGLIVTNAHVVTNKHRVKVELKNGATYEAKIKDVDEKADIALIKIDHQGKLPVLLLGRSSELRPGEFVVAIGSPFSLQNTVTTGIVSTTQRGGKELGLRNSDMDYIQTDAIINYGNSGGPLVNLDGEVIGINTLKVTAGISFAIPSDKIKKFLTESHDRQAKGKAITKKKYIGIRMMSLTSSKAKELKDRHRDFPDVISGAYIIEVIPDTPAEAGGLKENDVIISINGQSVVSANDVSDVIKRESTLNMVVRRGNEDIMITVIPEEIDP
What is called inhibition is the change of the read-out against control, counted positive when it falls. On to `Cn1c(CCN2CCN(c3ccccn3)CC2)nc2cc(NS(=O)(=O)c3ccc(F)cc3)ccc21`, for which the inhibition was -0.52% (inactive).
In the case of `Cc1noc(C)c1NC(=O)N(C)C[C@@H]1Oc2cc(Br)ccc2S(=O)(=O)N([C@@H](C)CO)C[C@H]1C`, the inhibition was 0.21% (inactive).
Next, `Nc1ccccc1-c1nc2ccncc2[nH]1`: -6.2% (inactive); `O=C1NC(Cc2ccccc2)c2nc3ccc(Br)cc3c(=O)n2-c2cc3ccccc3cc21` (centres undefined): -54.3% (inactive).
For the molecule `Clc1ccccc1CSc1nnc(-c2ccco2)c(-c2ccco2)n1`, the inhibition was 49.6% (active).
The figure for `CC1(C)CC(=O)C=C(c2ccccc2CO)C1=O` is -3.27% (inactive); for `C[n+]1ccc(/C=C/c2c[nH]c3ccccc23)cc1` it is 2.74% (inactive); for `CCN(CC)C(=O)C1=C(C)N(Cc2ccc(F)cc2)C(=O)C(CC(=O)NC2CCCC2)C1` (centres undefined) it is 1.89% (inactive).
On to `CCN1CCN(C(c2cccnc2)c2cc(Cl)c3cccnc3c2O)CC1` (centres undefined), for which the inhibition is 42% (active).
The figure for `COc1ccc(NS(=O)(=O)c2cc(NC(=O)COc3ccccc3F)ccc2OC)cc1` is -13.3% (inactive); for `CCC(Oc1ccccc1)C(=O)OCC(=O)Nc1c(C)nn(-c2ccccc2)c1C` (centres undefined) it is -6.47% (inactive).
Take `Cc1ccc(Nc2nc(Cl)c(C=O)s2)cc1`: the inhibition is -8.62% (inactive).
Next, `CCC(CO)Oc1cc(NC(=O)c2ccc(Cl)cc2)c2ncn(C(C)C)c2c1` (centres undefined): 6.4% (inactive).
Next, `NC1=CC(=O)C(=O)c2cccnc21`: 38.3% (active); `Cc1ccc(/C=N/NC(=O)Cn2nc(C)c(Br)c2C)o1`: -6.04% (inactive); `Cc1c(CCC(=O)O)c(=O)oc2c(C)c(OCc3ccccc3Cl)ccc12`: -1.83% (inactive).
The figure for `O=C(N/N=C/c1ccc(O)c(O)c1)C1c2ccccc2Oc2ccccc21` is 68.8% (active).
As to `CC(=O)Nc1ccc(S(=O)(=O)Nc2ccc(N3CCCCC3)cc2)cc1`, the inhibition is 52.4% (active).
Next, `COc1ccc(S(=O)(=O)N(C)C[C@H]2OCc3cnnn3CCCC(=O)N([C@H](C)CO)C[C@H]2C)cc1`: 0.5% (inactive); `CCc1nc2c(=O)[nH]cnc2o1`: 5.91% (inactive); `C[C@H](CO)N1C[C@H](C)[C@H](CN(C)C(=O)Nc2ccc3c(c2)OCO3)Oc2ncc(Br)cc2C1=O`: -0.29% (inactive).
Consider `Cc1cc(C)nc(N/N=C/c2c(CO)cnc(C)c2O)n1`, for which the inhibition is 4.05% (inactive).
Next, `CCOC(=O)C1=C(O)/C(=C/c2cc(C)n(-c3ccccc3)c2C)N=C1C`: 20.9% (inactive).
The figure for `CC(C)c1ccc(C=NNc2ccc([N+](=O)[O-])cn2)cc1` is -18.3% (inactive).
The figure for `Oc1c(CN2CCCC2)cc(COCc2ccccc2)c2cccnc12` is 49.2% (active); for `CCOC(=O)CC(NC(=O)C1c2ccccc2Oc2ccccc21)c1ccc(C)cc1` (centres undefined) it is -3.25% (inactive).
Turning to `CC(=O)Nc1ccc(S(=O)(=O)N2CCCC2C(=O)O)cc1` (centres undefined), the inhibition is 2% (inactive).
For `CC(C)CC1C(=O)N(Cc2cn(CC3CCCCC3)nn2)CCS(=O)(=O)N1Cc1ccc(-c2ccc(Cl)cc2)cc1` (centres undefined), the inhibition was -45.3% (inactive).
`O=C(O)c1ccc(N/N=C/c2cn(-c3ccccc3)nc2-c2cccs2)cc1`: the inhibition is -11.3% (inactive).
As to `O=C(NCCS(=O)(=O)N1CCN(c2ccccc2)CC1)c1cc(=O)c2ccccc2o1`, the inhibition is 1.65% (inactive).
Take `CCCCCCNC(=O)O[C@H]1CN(C(=O)OC(C)C)N(C(=O)OC(C)C)[C@@H]2CN(S(=O)(=O)c3ccc(C)cc3)C[C@]12O`: the inhibition was -18.8% (inactive).
Next, `COCCNC(=O)/C(C#N)=C/c1cccc(OCc2ccccc2)c1`: -21.2% (inactive); `NC(=O)NC(=O)C(OC(=O)CCNS(=O)(=O)c1ccccc1)c1ccccc1` (centres undefined): 36.7% (active).
Consider `Cc1ccc(C=O)c([B-](F)(F)F)c1`, for which the inhibition is 4.92% (inactive).
The figure for `COc1ccc2oc(=N)c(C(=O)Nc3ccc(Br)cc3)cc2c1` is -1.93% (inactive); for `CC[C@@H]1Cc2cc(O)ccc2C2=C1c1ccc(O)cc1C[C@H]2CC` it is 44.3% (active).
For the molecule `O=C(Nc1nnc(SCc2ccccc2Cl)s1)c1cccc([N+](=O)[O-])c1`, the inhibition was -3.08% (inactive).
As to `Cc1ccc(CN2CCN(c3ncccn3)CC2)c(C)c1`, the inhibition is -5.09% (inactive).
The figure for `O=C(CN1CCN(S(=O)(=O)c2cc(Cl)ccc2Cl)CC1)c1ccc(O)c(O)c1` is 39.9% (active); for `O=C(COC(=O)/C=C/c1cccc(Cl)c1)NCCc1ccccc1` it is 4.91% (inactive); for `CCCn1c(C)cc(-c2csc(NC(=O)CCc3nc4ccccc4c(=O)[nH]3)n2)c1C` it is -3.91% (inactive).
The figure for `O=NN(CCCl)C(=O)NCCc1cccc[n+]1[O-]` is 1.62% (inactive).
Take `Cc1ccc(-c2ccc(CN3C(C(C)C)C(=O)N(Cc4cn(CCC5OCCO5)nn4)CCS3(=O)=O)cc2)cc1` (centres undefined): the inhibition was -29.6% (inactive).
Consider `C[C@H]1CN([C@@H](C)CO)S(=O)(=O)c2ccc(Br)cc2O[C@H]1CN(C)C(=O)c1cnccn1`, for which the inhibition is 10.3% (inactive).
Regarding `CCCc1ccc(S(=O)(=O)N2CCN(C(=O)c3cc(C)on3)CC2)cc1`, the inhibition was -2.05% (inactive).
For `COc1cccc2sc(NNC(=O)c3nc4ccccc4s3)nc12`, the inhibition is 39.4% (active).
In the case of `Cc1c(NC(=O)COC(=O)/C=C/c2cccc(F)c2)c(=O)n(-c2ccccc2)n1C`, the inhibition was -0.4% (inactive).
Next, `O=C(N/N=C/c1cccnc1)c1cc2ccccc2cc1O`: 41% (active); `C#Cc1cc(N2CCN(C(=O)c3ccoc3)CC2)n2nc(-c3cccc(Cl)c3)cc2n1`: -68.2% (inactive); `CN(C)c1ccc(N/C=C/C(=O)C(F)(F)F)cc1`: 38.7% (active).
Take `Nc1ccc(Nc2ccccc2)cc1`: the inhibition is 69% (active).
On to `Cc1cc(C(=O)OCC(=O)N2c3ccccc3NC(=O)C2(C)C)c(C)n1-c1ccccc1`, for which the inhibition was -25.2% (inactive).
As to `O=C(NCc1ccccc1)C1CNCC(C(=O)NCc2ccccc2)C1` (centres undefined), the inhibition is 0.67% (inactive).
As to `CCOC(=O)c1c(NC(=O)COC(=O)c2ccc(S(=O)(=O)C(F)F)cc2)sc(C(=O)N(C)C)c1C`, the inhibition is -16.1% (inactive).
Turning to `Cc1ccc(-c2nc3ccc(Cl)cn3c2Cc2ccccc2)cc1`, the inhibition is -74.4% (inactive).
Next, `Cc1cc(/C=N/NC(=O)CC2(C)OCCO2)c(C)n1-c1ccc(Cl)c(Cl)c1`: 2.74% (inactive); `Cc1ccc(NC(=O)CCNC(=O)c2ccc([N+](=O)[O-])cc2)cc1S(=O)(=O)N1CCOCC1`: 3.34% (inactive).
As for `CCN(CC)c1ccc(/C=N/NC(=O)c2cnccn2)c(O)c1`, the inhibition was 11.4% (inactive).
In the case of `C[C@H]1CN([C@@H](C)CO)C(=O)CCCn2cc(nn2)CO[C@@H]1CN(C)C(=O)Nc1ccccc1`, the inhibition was 2.55% (inactive).
As for `COc1ccccc1C1=Nc2cccc3cccc(c23)N1`, the inhibition is 60.3% (active).
Regarding `COc1cc(OC)c(C(=O)Nc2ccc(N(C)C)cc2)cc1OC`, the inhibition is 5.76% (inactive).
On to `COc1ccc(C=C2CCC3C(CCCC34OCCO4)C2=O)cc1` (centres undefined), for which the inhibition is -8.69% (inactive).
`C[C@@H]1CN([C@@H](C)CO)C(=O)c2cc(Br)cnc2O[C@@H]1CN(C)C(=O)C1CCCCC1`: the inhibition was 2.18% (inactive).
For the molecule `COc1ccc(OC)c(Nc2nc(-c3ccc(O)c(O)c3)cs2)c1`, the inhibition is 64.3% (active).
In the case of `Cc1ccc(C(=O)NC(C)C(c2cccs2)N2CCOCC2)cc1C` (centres undefined), the inhibition is 1.64% (inactive).
The figure for `COc1ccc(Br)cc1/C=N/Nc1ccc(S(=O)(=O)Nc2ccccc2C(=O)O)cc1[N+](=O)[O-]` is -2.73% (inactive); for `CC(=O)n1c(C=Nc2ccccc2)c(O)c2ccccc21` it is -1.27% (inactive); for `O=C1[C@H]2[C@@H](c3ccc(C(F)(F)F)cc3)N[C@]3(CCCN(Cc4ccc(Cl)cc4)C3=O)[C@H]2C(=O)N1Cc1ccccc1` it is -39.5% (inactive).
The figure for `CCOC(=O)C1Nc2ccc(C(F)(F)F)cc2C2C=CCC12` (centres undefined) is 41.7% (active).
Next, `Cn1nc(N)c2ncc(C(Cl)(Cl)Cl)nc21`: -0.52% (inactive).
For `Nc1cc(=O)c2[nH]cnc2[nH]1`, the inhibition was -44.6% (inactive).
The figure for `CC(=O)Oc1cccc(N2C(=O)CC(Nc3ccc(N4CCOCC4)cc3)C2=O)c1` (centres undefined) is 51.5% (active).
The figure for `CC1CCCC(C)N1C(=O)COC(=O)c1ccccc1C(=O)c1ccccc1` (centres undefined) is 0.04% (inactive); for `CNC(=O)c1ccc(CN(C)C(=O)c2cc(C3CC3)nc3c2cnn3C(C)C)cc1` it is -4.2% (inactive).
For the molecule `CCN(CC)CCN(C(=O)c1ccc2c(c1)CCCC2)c1nc2c(OC)cccc2s1`, the inhibition is -19.6% (inactive).
As to `COc1ccc(S(=O)(=O)Nc2ccccc2C(=O)N2CCCC2)cc1C`, the inhibition is 1.39% (inactive).
Next, `Cc1ccn2c(-c3csc(Nc4ccc(C(=O)O)cc4)n3)c(C)nc2c1`: -2.27% (inactive); `C[C@H]1CN([C@@H](C)CO)C(=O)c2cc(C3=CCCCC3)cnc2O[C@@H]1CN(C)C(=O)Cc1ccccc1`: -0.1% (inactive); `CSC(=S)N/N=C/c1c[nH]c2ccccc12`: 48.9% (active).
For `O=C(Nc1ccc(OC(F)(F)F)cc1)c1ccc2c(c1)no[n+]2[O-]`, the inhibition was 42.3% (active).
The figure for `CC(C)C1CCN(C(=O)C2CCC(=O)N(C3CCCCCC3)C2)CC1` (centres undefined) is 4.4% (inactive).
The figure for `CC(C)N=C1CCCC1C(=S)SSC(=S)C1CCCC1=NC(C)C` (centres undefined) is 13.4% (inactive); for `COc1ccc(OC)c(-c2csc(NC(=O)C3=NNC(=O)CC3)n2)c1` it is -2.91% (inactive); for `O=C1c2ccccc2C(=O)c2c1cccc2N1CCN(CCO)CC1` it is 9.89% (inactive).
`O=C1[C@H]2[C@@H](c3ccc(C(F)(F)F)cc3)N[C@]3(CCCN(Cc4ccc(Br)cc4)C3=O)[C@H]2C(=O)N1Cc1ccccc1`: the inhibition was -35.1% (inactive).
Next, `c1ccc(CSc2nnc(-c3ccco3)c(-c3ccco3)n2)cc1`: 42.8% (active); `CCn1c(SCC(=O)N/N=C/c2ccncc2)nc2ccccc21`: 4.65% (inactive); `COc1ccccc1-c1n[nH]nc1C1=CC(=O)CC(C)(C)C1`: 3.87% (inactive).
Consider `O[C@H]1C[C@H](c2ccc(Cl)cc2)N(Cc2cccs2)C[C@@H]1n1cc(C2CC2)nn1`, for which the inhibition was -46% (inactive).

Values taken from PubChem BioAssay AID504803 (The Scripps Research Institute Molecular Screening Center, 2011).
